Measurements: article PMC4336329 (PLoS ONE, 2015)
The campaign covered roughly 310,000 compounds. About 14,000 (4.5%) showed an effect of 50% or more. The effect is printed as a negative number. Only a selection was taken, and strong results are over-represented in it overall.

Biological target: human ether-à-go-go-related gene (hERG) potassium channel (human, UniProt Q12809)
Assay: primary screen, population patch clamp on CHO cells stably expressing hERG; higher = less effect of the substance
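Also: peak tail current of the secondary pulse compared with the same well before compound.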

human ether-à-go-go-related gene (hERG) potassium channel, sequence (Q12809 whole entry, looked up): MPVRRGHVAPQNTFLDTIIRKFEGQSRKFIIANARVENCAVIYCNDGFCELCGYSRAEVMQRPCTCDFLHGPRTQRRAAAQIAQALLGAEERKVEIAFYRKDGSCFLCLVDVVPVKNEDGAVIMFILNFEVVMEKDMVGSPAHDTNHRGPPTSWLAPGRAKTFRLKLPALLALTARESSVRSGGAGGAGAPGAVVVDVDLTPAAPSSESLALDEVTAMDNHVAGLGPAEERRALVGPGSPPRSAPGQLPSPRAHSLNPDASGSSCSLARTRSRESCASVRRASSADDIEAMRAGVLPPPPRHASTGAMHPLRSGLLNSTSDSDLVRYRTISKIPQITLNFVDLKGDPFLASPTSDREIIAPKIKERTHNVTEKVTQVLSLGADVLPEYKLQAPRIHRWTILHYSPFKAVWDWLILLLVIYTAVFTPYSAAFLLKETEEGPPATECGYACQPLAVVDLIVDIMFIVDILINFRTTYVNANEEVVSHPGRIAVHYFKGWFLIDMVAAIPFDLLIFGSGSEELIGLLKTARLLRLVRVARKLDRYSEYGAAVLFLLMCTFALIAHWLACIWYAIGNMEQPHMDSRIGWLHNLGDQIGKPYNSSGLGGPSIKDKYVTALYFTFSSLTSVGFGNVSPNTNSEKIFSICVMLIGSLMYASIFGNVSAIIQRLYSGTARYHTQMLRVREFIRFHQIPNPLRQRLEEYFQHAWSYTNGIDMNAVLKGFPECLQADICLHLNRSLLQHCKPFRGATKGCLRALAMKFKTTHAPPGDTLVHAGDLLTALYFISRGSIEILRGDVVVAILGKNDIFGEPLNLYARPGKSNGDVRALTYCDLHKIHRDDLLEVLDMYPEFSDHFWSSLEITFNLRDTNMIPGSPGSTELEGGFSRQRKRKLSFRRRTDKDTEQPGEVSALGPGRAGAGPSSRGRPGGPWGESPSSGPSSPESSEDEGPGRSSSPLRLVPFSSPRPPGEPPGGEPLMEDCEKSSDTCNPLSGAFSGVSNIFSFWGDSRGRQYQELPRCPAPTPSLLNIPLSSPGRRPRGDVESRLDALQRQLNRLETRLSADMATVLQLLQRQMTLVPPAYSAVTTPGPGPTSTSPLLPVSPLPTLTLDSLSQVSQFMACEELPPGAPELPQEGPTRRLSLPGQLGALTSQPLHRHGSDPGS

SMILES	hERG current change (%, negative = inhibition) at 10uM [%]
Cc1ccc2nc(-c3ccccc3O)c(Nc3ccc4c(c3)OCCO4)n2c1	9.98
CCC[C@@H](CNC)NC[C@H](Cc1ccccc1)NCCCCc1ccccc1	-6.02
CN1CCN(c2nnc(-c3cccs3)c3ccccc23)CC1	-53.9
Cc1ccc(CNC(=O)CCC2CCCN(Cc3cccc4cccnc34)C2)o1 (centres unmarked)	-66
CN(C)CCCn1c2c(c(SCC(=O)Nc3nccs3)nc1=O)CCC2	-9.32
N=c1c(C(=O)NCc2ccccc2)cc2c(=O)n3ccccc3nc2n1CCCN1CCOCC1	-78.6
NC1=NC[C@@H](Cc2ccc(O)cc2)N1CCc1cccc(F)c1	5.43
CC(=O)CCCCn1cnc2c1c(=O)n(C)c(=O)n2C	20.7
COCCC(=O)N1CCC(C(=O)Nc2ccc(Oc3ccccc3)nc2)CC1	17.6
CCc1ccccc1NC(=O)CN1CCN(C(=O)CNC(=O)c2ccc(N3CCCC3=O)cc2)CC1	-3.9
O=C(COC(=O)c1ccc(S(=O)(=O)C(F)F)cc1)Nc1ccccc1C(=O)NC1CC1	11.5
COc1ccc(CNC(=O)CSc2n[nH]c(N)n2)cc1OC	-77.5
C#Cc1ccc(C(=O)NCc2ccc(N3CCCC3=O)cc2)cc1	20.2
Cc1ccc(C(=O)N(Cc2nnc(-c3ccc(Cl)cc3)o2)C2CC2)o1	-32.6
C=CCNC(=O)C1CC2Cn3c(nc4cc5ccccc5cc43)C2N1C (centres unmarked)	-16.2
c1ccc(CNc2nc(-c3ccccn3)nc3ccccc23)cc1	-43.5
CC(C)NC(=NCc1ccc(Cl)cc1Cl)Nc1ccccc1	-53
COc1ccccc1Oc1ccc(S(=O)(=O)N2CCCC2)cc1	-77.3
CCOC(=O)C(C)Sc1nc2ccccc2c(=O)n1CC1CCCCC1 (centres unmarked)	-10.1

SMILES	hERG current change (%, negative = inhibition) at 10uM [%]
CCOc1ccc(CNC(=S)NCc2ccc(OCC)cc2)cc1	15.2
Cc1nn(Cc2ccc(Cl)c(Cl)c2)c(C)c1NC(=O)c1cc(-c2ccc3c(c2)OCO3)on1	6.42
CCOC(=O)c1cc2oc(C)cc2n1CC(=O)OC1CCCCC1	-5.5
CN1C(=O)/C(=C\c2ccncc2)SC1=Nc1ccccc1	-11.2
Cc1nonc1NC(=O)CSc1nc(CCC2CCCC2)nc2ccccc12	3.64
O=C(CSc1nnc2ccc(-c3cccnc3)nn12)Nc1ccccc1F	-39.2
CCOc1ccc(-n2c(-c3ccccc3)c[n+]3c2CCC3)cc1.[Br-]	-54
CC(=O)c1cccc(NC(=O)c2ccc(NC(=O)CC3SC(N4CCCCC4)=NC3=O)cc2)c1 (centres unmarked)	10.3
CC(=O)Nc1ccc(OCCC[n+]2cccc(C(=O)[O-])c2)cc1	12.5
O=C1CC(=O)C(n2cncn2)C(c2ccc(Cl)cc2Cl)C1 (centres unmarked)	7.83
CC1(C)CC(=O)C(C=NCCN2CCN(C(=O)c3ccc(F)cc3)CC2)=C(O)C1	-21.1
CCOc1ccc(N)c(SSc2cc(OCC)ccc2N)c1	19.3
COc1ccc(-c2noc(C3CCCN(C(=O)c4cccs4)C3)n2)cc1 (centres unmarked)	-21.1
CC(C)(CC(=O)O)CC(=O)Nc1ccc2c(c1)ncn2CCc1ccccc1	15.8
CCOC(=O)C1(CCCc2ccccc2)CCN(C(=O)Cn2nc(C)nc2C)CC1	-24.6
CN(Cc1ccco1)C(=O)c1ccc(OC2CCN(Cc3ccccn3)CC2)cc1	-6.63
Cc1cc(NC(=O)CN2CCCCC2)n(-c2ccccc2)n1	6.65
CSc1ncc(OCc2ccccc2)c(=O)[nH]1	8.39
CCN1CCN(Cc2cc(OC)c3c(c2)OCO3)CC1	9.99

SMILES	hERG current change (%, negative = inhibition) at 10uM [%]
CC(NC(=O)CN1CCCC1)c1ccccc1 (centres unmarked)	21
COCCn1c(SCC(=O)Nc2ccc(OC)cc2OC)nc2ccccc2c1=O	10.5
Cc1ccc(-c2cc(C(=O)N3CCOCC3)c3cc(C)ccc3n2)cc1	-4.82
COc1ccc(CCN(C)CC(O)COC(c2ccc(F)cc2)c2ccc(F)cc2)cc1OC (centres unmarked)	-79.2
NC(=O)c1ccccc1NC(=O)C1CCCO1 (centres unmarked)	8.51
COc1ccc(-c2noc(CCC(N)=O)n2)cc1OC	3.66
CCOC(=O)c1ccc(NC(=O)c2cc(C)nn2-c2ccccc2)cc1	-7.01
Cc1ccc(C)c(OCCCCN2CCCCC2)c1.O=C(O)C(=O)O	-42.1
Cc1cccc(N(Cc2cc3ccccc3[nH]c2=O)C(=O)c2ccco2)c1C	4.51
O=C(Nc1ccc(F)cc1)c1oc2ccccc2c1NC(=O)C1CCCC1	-4.15
CC1CCN(C(=O)C2CCN(c3nnc(-n4cccc4)s3)CC2)CC1	-12.1
COC(=O)c1ccc(Oc2cc(C)nc(-n3nc(C)cc3C)n2)cc1	-22.4
CN1CCN(c2ccc(S(=O)(=O)N3CCCCC3)cc2NC(=O)COc2ccc(F)cc2)CC1	-75.2
Cc1cnc(NC(=O)c2ccco2)s1	13.9
CSC1=N/C(=C\c2ccccc2C)C(=O)S1	23.9
Cc1ccc2c(C)c(C(=O)N(Cc3ccncc3)CC3CCCO3)oc2c1C (centres unmarked)	-51.9
O=C(CN1CCCCC1)N1N=C(c2cccs2)CC1c1cccs1 (centres unmarked)	-58.7
COc1ccccc1NS(=O)(=O)c1cccc(C(=O)NC2CCN(Cc3ccccc3)CC2)c1	-56
